# Data published in PubChem BioAssay (EPA / NIEHS).
# Active and inactive are the calls of the source. The calls were made as follows: active = hit-call score of the fitted dose curve at least 0.9, where 1 is the maximum; inactive = score below 0.9.
# Experiment: BSK_LPS_PGE2: BioMAP Diversity Plus: LPS Assay for Prostaglandin E2 (PGE2) Biomarker Activity (AID 2283082)
# Settings: primary human HUVEC with PBMC; actives raise or lower the signal
# Procedure: BSK_LPS is a cell-based, multiplexed-readout assay that uses umbilical vein endothelium and peripheral blood mononuclear cells, a human vascular primary cell co-culture, with measurements taken at 24 hours after chemical dosing in a 96-well plate.BSK_LPS_PGE2 is an assay component measured in the BSK_LPS assay. It measures PGE2 antibody related to regulation of gene expression using ELISA technology.Data from the assay component BSK_LPS_PGE2 was analyzed into 1 assay endpoint. This assay endpoint, BSK_LPS_PGE2, was analyzed with bidirectional fitting relative to DMSO as the negative control and baseline of activity. Using a type of binding reporter, gain or loss-of-signal activity can be used to understand changes in the signaling as they relate to the gene PTGER2. Furthermore, this assay endpoint can be referred to as a primary readout, because this assay has produced multiple assay endpoints where this one serves a signaling function. To generalize the intended target to other relatable targets, this assay endpoint is annotated to the gpcr intended target family, where the subfamily is rhodopsin-like receptor.
# The levels of cell surface (or secreted, indicated by the prefix "s") biomarker endpoints were measured by ELISA. Overt cytotoxicity to cells in confluent adherent cultures (all systems other than the BT system) was assessed by measuring total protein levels using sulforhodamine B (SRB) staining in parallel cultures at the time of biomarker measurements, indicated as SRB endpoints. For proliferation assays for adherent cell types, individual cell types are cultured at sub-confluence and relative cell numbers quantified by SRB staining at time points optimized for each system (48 h: 3C and CASM3C systems; 72 h: BT and HDF3CGF systems; 96 h: SAg system). SRB was performed by staining cells with 0.1% SRB after fixation with 10% TCA and reading wells at 560 nm.Viability and proliferation of PBMC (T cells) was quantified by Alamar Blue reduction for the SAg and BT systems. For PBMC viability (referred to as PBMC Cytotoxicity within the assay endpoint names), cells were plated (75,000/well in a 96-well plate) and then chemical samples added for 1 h before addition of activators, SEB and TSST-1 (20 ng/mL final concentration each). Cells were incubated for 90 h. Then, Alamar Blue (20 uL/well) (Invitrogen, Cat DAL1100) was added for 6 h, and the plates were read with a fluorescence microplate reader at 546/580 nm (excitation/emission). For PBMC proliferation, cells were plated and activated as above but incubated for only 16 h prior to addition of Alamar Blue. Plates were read after 6 h.
Compound,outcome,AC50
CC(C)CC(C)(O)C#CC(C)(O)CC(C)C (stereo not given),inactive,–
COC(=O)c1c(Cl)c(Cl)c(C(=O)OC)c(Cl)c1Cl,inactive,–
Cn1cnc([N+](=O)[O-])c1Sc1ncnc2nc[nH]c12,inactive,–
COc1cccc(-c2ccc(/C=C\CN3CCCCCC3)cc2Cl)c1,inactive,–
COC(=O)CC(=O)OC,inactive,–
Cn1c(=O)cc(Oc2ccc(F)cc2F)c2cnc(NCC(C)(C)O)nc21,–,1.76 µM (active)
CCOc1cccc(-n2cc(C(=O)N3CCN(c4cc(C(=O)O)c5ccccc5c4)CC3)nc2-c2ccc(C)cc2)c1,–,29.4 µM (active)
Cc1ccc(O)cc1,–,4.37 µM (active)
C1=CCCC=CCCC=CCC1,inactive,–
CCCN(C1CCN(C(=O)C2CCNCC2)CC1)[C@@H]1CCc2ccc(OC)cc2C1,inactive,–
Cc1[nH]cnc1C[C@H]1CCc2c(C)c3ccccc3n2C1=O,inactive,–
O=C(CCCCCCCCc1cccnc1)N1CCC(C=C(c2ccccc2)c2ccccc2)CC1,inactive,–
O=c1[nH]c2ccc(S(=O)CCN3CCC(Cc4ccc(F)cc4)CC3)cc2o1 (stereo not given),inactive,–
CC(=O)c1ccc2c(c1)[C@H](NC(=O)c1ccc(F)cc1)[C@@H](O)C(C)(C)O2,inactive,–
Cc1ccc(N)cc1O,–,4.87 µM (active)
Nc1ccc(Nc2ccccc2)cc1,–,1.44 µM (active)
CC1=CC(=O)CC(C)(C)C1,inactive,–
CN(C)c1ccc(N=NS(=O)(=O)O)cc1,inactive,–
Nc1cccc(N)c1,inactive,–
CCC(C)(C)C(=O)O[C@H]1C[C@@H](C)C=C2C=C[C@H](C)[C@H](CC[C@@H]3C[C@@H](O)CC(=O)O3)[C@H]21,inactive,–

Compound,outcome,AC50
CCCCC(CC)COC(=O)CCCCCCCCC(=O)OCC(CC)CCCC (stereo not given),inactive,–
Fc1ccccc1[C@@H](F)COC1CCC(Nc2ncnc3[nH]ncc23)CC1 (stereo not given in full),inactive,–
CCCCC(CC)COC(=O)c1ccc(C(=O)OCC(CC)CCCC)cc1 (stereo not given),inactive,–
O=C1CCC(N2C(=O)c3ccccc3C2=O)C(=O)N1 (stereo not given),inactive,–
NC(=O)NO,inactive,–
Nc1nc2ncc(CNc3ccc(C(=O)N[C@@H](CCC(=O)O)C(=O)O)cc3)nc2c(=O)[nH]1,inactive,–
CCOCCOCCOCCO,inactive,–
COC(=O)c1ccccc1O,inactive,–
Cc1ccc(S(=O)(=O)O)cc1C,inactive,–
CCOC(=O)COc1ccc2c(c1)CC(NCC(O)c1cccc(Cl)c1)CC2 (stereo not given),–,27.6 µM (active)
C=CCCCCCCCCC(=O)O,–,8.17 µM (active)
CC/C(=C\C(=N/O)C(N)=O)C(C)[N+](=O)[O-] (stereo not given),inactive,–
O=P(OC(CCl)CCl)(OC(CCl)CCl)OC(CCl)CCl,inactive,–
CCN(C(=O)c1cc(C)cc(OC[C@H](C)Nc2ccncc2)c1)C(C)C,inactive,–
CC(=O)OCCC(C)C,inactive,–
O=C(OC[C@H]1O[C@@H](OC(=O)c2cc(O)c(O)c(OC(=O)c3cc(O)c(O)c(O)c3)c2)[C@H](OC(=O)c2cc(O)c(O)c(OC(=O)c3cc(O)c(O)c(O)c3)c2)[C@@H](OC(=O)c2cc(O)c(O)c(OC(=O)c3cc(O)c(O)c(O)c3)c2)[C@@H]1OC(=O)c1cc(O)c(O)c(OC(=O)c2cc(O)c(O)c(O)c2)c1)c1cc(O)c(O)c(OC(=O)c2cc(O)c(O)c(O)c2)c1,inactive,–
CC(C)=CCC/C(C)=C/CO,inactive,–
C1N2CN3CN1CN(C2)C3,inactive,–
COCCOCCOCCOC,inactive,–
Cc1c(-c2cccnc2)c2ccccc2n1CCCCC(=O)O,–,1.14 µM (active)
